Measurements published in the supplement of paper PMC6555819.

Columns and labels:
Test in all cases: PBM binding z-score (relative to random genomic background probes); higher = stronger binding; sequences stand for … in GC…GCGATTGACAGCGTAGAATGAAGG
[1] = tested on: PPARg:RXRa DBDmut IVT, anti-RXR (DBD mutation: RXRa K156A/R161A, NR concentration 270 nM, RXRa partner concentration 90 nM)
In short: (§1)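 Scanned fluorescence from custom Agilent 4×180K protein-binding microarrays was regression-normalized. Binding z-scores use random background probes as reference. Ligand-free nuclear receptor dimers were incubated on the arrays for 1 h and detected with antibodies against each partner (one per run).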

[2] = tested on: PPARg:RXRa IVT, anti-PPARg (NR concentration 270 nM, RXRa partner concentration 90 nM)
In short: as §1

[3] = tested on: PPARg DBDmut:RXRa IVT, anti-PPARg (DBD mutation: PPARg1 K132A/R137A, NR concentration 270 nM, RXRa partner concentration 90 nM)
In short: as §1

[4] = tested on: PPARg DBDmut IVT, anti-PPARg (DBD mutation: PPARg1 K132A/R137A, NR concentration 270 nM)
In short: as §1

[5] = tested on: PPARg homodimer (NR concentration 180 nM)
In short: as §1

[6] = tested on: PXR:RXRa (NR concentration 270 nM, RXRa partner concentration 90 nM)
In short: as §1

[7] = tested on: PXR homodimer (NR concentration 270 nM)
In short: as §1

[8] = tested on: RARa:RXR (NR concentration 270 nM, RXRa partner concentration 90 nM)
In short: as §1

[9] = tested on: RARa homodimer (NR concentration 270 nM)
In short: as §1

[10] = tested on: RARb:RXRa (NR concentration 270 nM, RXRa partner concentration 90 nM)
In short: as §1

[11] = tested on: RARb homodimer (NR concentration 270 nM)
In short: as §1

[12] = tested on: RARg:RXRa (NR concentration 270 nM, RXRa partner concentration 90 nM)
In short: as §1

[13] = tested on: RARg homodimer (NR concentration 270 nM)
In short: as §1

[14] = tested on: RXRa DBDmut IVT, anti-RXR (DBD mutation: RXRa K156A/R161A, NR concentration 90 nM)
In short: as §1

[15] = tested on: RXRa homodimer (NR concentration 180 nM)
In short: as §1

[16] = tested on: THRa:RXRa (NR concentration 90 nM, RXRa partner concentration 90 nM)
In short: as §1

[17] = tested on: THRa homodimer (NR concentration 90 nM)
In short: as §1

[18] = tested on: VDR:RXRa (NR concentration 270 nM, RXRa partner concentration 90 nM)
In short: as §1

[19] = tested on: VDR homodimer (NR concentration 270 nM)
In short: as §1

Row | Sequence | PBM binding z-score [1] | PBM binding z-score [2] | PBM binding z-score [3] | PBM binding z-score [4] | PBM binding z-score [5] | PBM binding z-score [6] | PBM binding z-score [7] | PBM binding z-score [8] | PBM binding z-score [9] | PBM binding z-score [10] | PBM binding z-score [11] | PBM binding z-score [12] | PBM binding z-score [13] | PBM binding z-score [14] | PBM binding z-score [15] | PBM binding z-score [16] | PBM binding z-score [17] | PBM binding z-score [18] | PBM binding z-score [19]
1 | AGAATGAGGTTGTACGTAGATCAGGGAAGAAAGT | -0.0167 | 0.566 | 0.8 | 0.199 | 0.226 | 0.252 | 0.629 | 0.411 | 0.476 | 0.142 | 0.561 | 0.15 | 0.156 | 0.679 | 0.32 | 0.638 | 0.288 | 0.177 | 0.389
2 | ACTAGTTGGTCAGCTGAGGTCATACACAATTCGG | 1.47 | 2.35 | 1.46 | 1.13 | 3.38 | 5.65 | 3.46 | 4.45 | 0.98 | 3.15 | 3.89 | 3.68 | 3.38 | 1.89 | 3.86 | 4.94 | 4.75 | 4.73 | 4.31
3 | AGAATGAGGTTACCAAAGATCAGGGCAACGCTTG | 3.79 | 3.77 | 0.564 | 0.291 | 0.848 | 1.81 | -0.116 | 2.47 | -0.187 | 2.43 | 1.97 | 2.24 | 1.97 | 1.14 | 2.77 | 3.16 | 1.2 | 1.69 | 0.728
4 | AGAATGAGGTTATTAAGATCAGGTAATTGCGGTC | 3.34 | 2.83 | 0.665 | 0.745 | 1.17 | 1.48 | 0.904 | 1.51 | 0.41 | 1.37 | 1.14 | 1.13 | 0.895 | 1.8 | 1.87 | 2.5 | 1.2 | 2.82 | 1.13
5 | GCTAGTTGGTCAGTAAAAGGTCACACGCCGGTCG | 1.06 | 3.13 | -0.186 | 0.255 | 3.94 | 5.06 | 0.982 | 6.11 | 1.93 | 4.53 | 5.37 | 5.72 | 5.2 | 0.626 | 5.46 | 3.72 | 1.66 | 3.87 | 1.85
6 | CAACCTAGGTCAAAGGTCAAAGTCGAGCCAACCA | 5.72 | 7.45 | 2.7 | 1.79 | 4.67 | 7.39 | 1.35 | 8.88 | 2.65 | 5.83 | 5.33 | 9.2 | 7.77 | 3.16 | 10.1 | 5.01 | 1.81 | 7.01 | 3.91
7 | GCATATAGGTAATACAAGGTGACAGTCCGATTGT | 4.45 | 3.54 | 1.4 | 0.834 | 0.847 | 0.242 | 0.189 | 1.36 | 0.735 | 0.42 | 0.679 | 0.651 | 0.825 | 0.299 | 0.86 | 4.15 | 0.967 | 0.313 | 0.0173
8 | CGTCTAAGGTCAATGCTAGGTCAGTGAAAGCATT | 3.81 | 4 | -0.172 | -0.413 | 4.57 | 4.95 | 1.41 | 6.06 | 0.698 | 5.35 | 5.09 | 7.91 | 7.34 | 3.82 | 6.12 | 4.67 | 4.42 | 5.23 | 3.13
